CBFb-RUNX1 inh – qHTS Assay for Compounds Blocking the Interaction Between CBF-beta and RUNX1 for the Treatment of Acute Myeloid Leukemia | Potency, µM (doses to about 59.8 µM), without a hit: top-dose activity, negative = inhibition, usual class: inhibitors | 230,000 tested, under 10 active | AlphaScreen CBFb-His/RUNX1-biotin binding, biochemical | AID 1477, 2009; also: % of control where 0% means no effect
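CBFb-His/RUNX1-biotin, 30 nM each, preincubated 20 min RT; compound 15 min RT; Ni + streptavidin beads 50 ng each, 90 min RT; AlphaScreen read.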
TRb-SRC2 inh – qHTS for Inhibitors of the Interaction of Thyroid Hormone Receptor and Steroid Receptor Coregulator 2. TRbeta-SRC2 peptide binding, fluorescence polarization; receptor liganded with 1 µM T3. Potency, µM (titrated, usually from 106 µM), inactives show top-dose activity change, negative = inhibition, actives largely listed as inhibitors. 0.065% of 280,000 active. AID 1469, 2008;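 also: potency is read from the fitted curve at half-maximal effect; plate controls were bound peptide for no effect and peptide without receptor for full effect; nearly all actives have a fitted effect of over 50% in size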
Target sequence (P10828 whole entry, looked up): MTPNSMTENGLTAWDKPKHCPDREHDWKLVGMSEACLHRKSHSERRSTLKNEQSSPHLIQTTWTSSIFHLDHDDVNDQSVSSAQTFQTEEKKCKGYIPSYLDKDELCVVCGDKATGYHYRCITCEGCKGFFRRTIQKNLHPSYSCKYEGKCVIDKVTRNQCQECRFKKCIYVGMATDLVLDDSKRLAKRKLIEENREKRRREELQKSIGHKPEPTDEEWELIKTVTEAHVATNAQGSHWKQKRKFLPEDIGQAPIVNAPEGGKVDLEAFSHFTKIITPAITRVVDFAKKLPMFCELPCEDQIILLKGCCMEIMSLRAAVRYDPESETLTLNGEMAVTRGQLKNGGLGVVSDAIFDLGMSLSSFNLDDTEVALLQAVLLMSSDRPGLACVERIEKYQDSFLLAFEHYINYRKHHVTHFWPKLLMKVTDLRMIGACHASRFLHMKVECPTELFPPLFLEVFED
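Fluorescence polarization of 20 nM Texas Red SRC2 peptide with 0.6 uM human TRb ligand-binding domain, in Tris buffer with 1uM T3 and 5% DMSO. Incubated 5 hr ambient; normalized to unbound and bound controls.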
TR SRC2 fluor cs – Total Fluorescence Counterscreen for Inhibitors of the Interaction of Thyroid Hormone Receptor and Steroid Receptor Coregulator 2. AID 1479, 2009. Potency, µM (top dose mostly 106 µM), inactives show at the highest dose fluorescence change, negative = quenching. 0.29% of 280,000 active. TRb/SRC2 Texas Red total fluorescence interference; active = well fitted curve in either direction with a large enough effect; inconclusive = small, poorly fitted or top-dose-only effect; also: potency is read from the fitted curve at half-maximal effect; % is scaled to controls: 0 for no effect and ±100 for the full control effect
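Human TRb ligand-binding domain at 0.6 uM with 20 nM Texas Red SRC2 peptide in Tris buffer containing 1 uM T3 and 5% DMSO, incubated with compound 5 h at ambient temperature. Total fluorescence (555/632 nm) calculated as parallel + 2 × perpendicular.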
GoLoco inh red – qHTS Assay for Inhibitors of RGS12 GoLoco Motif Activity (Red Fluorophore); Guanine nucleotide-binding protein G(i) subunit alpha-1 (Homo sapiens), P63096; Gai1:RGS12 GoLoco peptide FP, rhodamine, 10 min; Potency, µM (highest dose often 61.6 µM), without a hit: top-dose activity, negative = inhibition, most hits filed as inhibitors; 0.44% of 230,000 active; active = well fitted inhibition curve with a large enough effect, not every such curve was filed as active; inactive = no such curve, though single readings can be large or run the other way; also: potency is read from the fitted curve at half-maximal effect; % is scaled to controls: 0 for no effect and ±100 for the full control effect; nearly all actives have a fitted effect of over 30% in size
Target sequence (P63096 whole entry, looked up): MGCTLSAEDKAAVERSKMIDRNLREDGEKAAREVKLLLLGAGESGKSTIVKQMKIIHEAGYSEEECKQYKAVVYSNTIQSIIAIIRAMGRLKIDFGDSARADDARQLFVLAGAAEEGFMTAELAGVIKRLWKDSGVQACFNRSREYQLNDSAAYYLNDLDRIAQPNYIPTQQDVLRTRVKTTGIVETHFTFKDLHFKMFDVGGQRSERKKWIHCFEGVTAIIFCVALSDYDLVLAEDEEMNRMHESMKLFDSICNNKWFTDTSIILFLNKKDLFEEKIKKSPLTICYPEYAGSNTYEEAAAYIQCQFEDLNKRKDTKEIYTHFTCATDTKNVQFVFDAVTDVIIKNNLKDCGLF
Epigenetic reg – Quantitative High-Throughput Screen for Regulators of Epigenetic Control; murine LDR cells, GFP reporter derepression, 30 h; Potency, µM (titrated, usually from 53.9 µM), for the others: at the highest dose GFP activation, hits mostly activators; 0.2% of 280,000 active; AID 1865, 2009; also: potency is read from the fitted curve at half-maximal effect; % of control where 0% means no effect; nearly all actives have a fitted effect of over 60% in size
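Murine LDR cells bearing a silenced CMV-driven GFP reporter were exposed to compound for 30 h at 37 C. After PBS washes, GFP-positive cells (20-120 um objects) counted by laser-scanning microplate cytometry.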
Active calls of the source: *; ! = a repeat was not active; [ ] = remark or other dose. Only some compounds are listed: those with a hit (about 0.71% of all), similar ones and a draw of the others. Unless noted, calls follow the shape of the dose curve; as a rule, active = well fitted curve in the direction sought with a large enough effect; inconclusive = small, poorly fitted or top-dose-only effect, or another doubt; inactive = no such curve, though single readings can be large; an effect the other way counts as inactive or inconclusive.

How did Cc1ccc(NC(=O)N2CC=C(c3c[nH]c4ccccc34)CC2)cc1Cl do in these assays?
TRb-SRC2 inh: -2.8%; TR SRC2 fluor cs: 1.2%; Epigenetic reg: inconclusive

What do the screens show for `COc1cccc(CNc2ncc(-c3ccc(Br)cc3)n2C)c1`?
TRb-SRC2 inh: -0.9%; TR SRC2 fluor cs: -1.9%; Epigenetic reg: 1.6%

What do the screens show for `COc1cc(N=C2C(=O)N3c4c(cccc42)C(C)=CC3(C)C)cc(OC)c1`?
CBFb-RUNX1 inh: 1.4%; TRb-SRC2 inh: 2.6%; TR SRC2 fluor cs: -1.4%; GoLoco inh red: 0.0%; Epigenetic reg: -0.9%

What do the screens show for `CNc1nc(=O)n(C2CCC(O)CC2)c(=O)n1C` (centres undefined)?
TRb-SRC2 inh: 2.5%[201 µM]; TR SRC2 fluor cs: -0.7%[201 µM]

Results for C=C[Si](OCCOC)(OCCOC)OCCOC ?
TRb-SRC2 inh: -2.7%[201 µM]; TR SRC2 fluor cs: -1.9%[201 µM]

What do the screens show for `COc1ccc(/C=C(/C#N)c2nc(-c3ccc(-c4ccccc4)cc3)cs2)cc1`?
TRb-SRC2 inh: 1.1%; TR SRC2 fluor cs: -4.2%; Epigenetic reg: -1.6%

How did O=C1c2sc3nc4n(c(=O)c3c2CCC1Br)CCCCC4 (centres undefined) do in these assays?
CBFb-RUNX1 inh: -1.0%; TRb-SRC2 inh: -12.7%; TR SRC2 fluor cs: -2.4%; GoLoco inh red: 3.16µM*; Epigenetic reg: -0.9%

How did CC(C)(C)c1ccc(-c2cn(-c3ccc(Br)cc3)c3[n+]2CCCS3)cc1 do in these assays?
CBFb-RUNX1 inh: -0.1%; TRb-SRC2 inh: -1.9%; TR SRC2 fluor cs: -4.6%; GoLoco inh red: 35.5µM*; Epigenetic reg: 1.5%

How did CN=CC1=C(O)c2ccccc2C1=O do in these assays?
CBFb-RUNX1 inh: 1.4%; TRb-SRC2 inh: -1.1%; TR SRC2 fluor cs: -6.8%; GoLoco inh red: 1.3%; Epigenetic reg: 3.4%

Results for COC(=O)c1ccc(Cl)cc1NC(=O)N1CC=C(c2c[nH]c3ccccc23)CC1 ?
TRb-SRC2 inh: 1.7%; TR SRC2 fluor cs: 0.7%; Epigenetic reg: 28.2µM*

Results for O=C=NCCCCCCN=C=O ?
TRb-SRC2 inh: -0.9%[201 µM]; TR SRC2 fluor cs: -3.8%[201 µM]

Results for COc1ccc(CNC(=O)c2cnc3sc(N4CCOCC4)nn3c2=O)cc1 ?
TRb-SRC2 inh: -8.9%; TR SRC2 fluor cs: 501µM*[quencher]; Epigenetic reg: 2.8%

Results for Cc1cccc(NC(=O)Cn2c(=O)n(Cc3ccccc3)c(=O)c3sc4ccccc4c32)c1 ?
TRb-SRC2 inh: -27.7%[53 µM]; TR SRC2 fluor cs: 25.1µM*[quencher]; Epigenetic reg: -0.9%

How did CC(=O)N1N=C(c2ccc(C)cc2)CC1c1cn(-c2ccccc2)nc1-c1cccs1 (centres undefined) do in these assays?
TRb-SRC2 inh: -7.5%; TR SRC2 fluor cs: 100µM*[quencher]; Epigenetic reg: 15.6%

How did CCCNC(=O)Cn1c(=O)n(C)c2ccccc21 do in these assays?
CBFb-RUNX1 inh: 18.3%; TRb-SRC2 inh: 31.6µM*; TR SRC2 fluor cs: 44.7µM*[fluorescent]; GoLoco inh red: 0.1%; Epigenetic reg: -4.9%

What do the screens show for `Cc1ccc2oc(=O)c3c4cc(O)c(O)cc4oc3c2c1`?
CBFb-RUNX1 inh: -7.6%; TRb-SRC2 inh: 10.0%; TR SRC2 fluor cs: -10.1%; GoLoco inh red: 0.6%; Epigenetic reg: 1.7%

Results for CC(CCO)Nc1nc2c(c(=O)n(C)c(=O)n2C)n1Cc1ccc(Br)cc1 (centres undefined) ?
TRb-SRC2 inh: -20.8%; TR SRC2 fluor cs: 0.0071µM*[quencher]; Epigenetic reg: 0.0%

What do the screens show for `COc1ccc(NC(=O)C2CCN(C3=NS(=O)(=O)C(c4ccc(C)c(C)c4)=C3C)CC2)c(OC)c1`?
TRb-SRC2 inh: inconclusive; TR SRC2 fluor cs: 224µM*[quencher]; Epigenetic reg: 7.4%

How did C/C=C/c1ccc2oc(-c3ccc(O)cc3)c(C)c2c1 do in these assays?
CBFb-RUNX1 inh: 10.7%; TRb-SRC2 inh: -3.5%; TR SRC2 fluor cs: -0.9%; GoLoco inh red: 5.4%; Epigenetic reg: 4.5%

Results for C=CCN1C(=O)/C(=C\C=C2\N(C)c3ccccc3C2(C)C)SC1=S ?
CBFb-RUNX1 inh: -5.0%; TRb-SRC2 inh: 13.1%; TR SRC2 fluor cs: inconclusive; GoLoco inh red: -67.8%; Epigenetic reg: 5.01µM*

What do the screens show for `O=C1C(C2=C(O)c3ccccc3C2=O)=Nc2ccccc21`?
CBFb-RUNX1 inh: -20.5%; GoLoco inh red: -25.8%; Epigenetic reg: 7.94µM*

What do the screens show for `Oc1ccc(NCc2ccccc2OCc2ccccc2)cc1`?
TRb-SRC2 inh: 35.5µM*; TR SRC2 fluor cs: 50.1µM*![fluorescent]; GoLoco inh red: -12.0%; Epigenetic reg: -1.2%

Results for COc1ccc(C(=O)Nc2ccc(N3CCOCC3)cc2)cc1OC ?
CBFb-RUNX1 inh: 2.3%; TRb-SRC2 inh: -4.3%; TR SRC2 fluor cs: 0.2%; GoLoco inh red: -3.2%; Epigenetic reg: 0.6%

What do the screens show for `Cc1ccc(C2CC(=O)Oc3cc4c(cc32)OCO4)cc1` (centres undefined)?
CBFb-RUNX1 inh: inconclusive; TRb-SRC2 inh: 2.4%; TR SRC2 fluor cs: -4.2%; GoLoco inh red: 13.6%[88.7 µM]; Epigenetic reg: 2.2%

How did C[N+](C)(C)CCC(=O)c1cccc2ccccc12 do in these assays?
CBFb-RUNX1 inh: -5.8%; TRb-SRC2 inh: 1.5%; TR SRC2 fluor cs: 0.5%; GoLoco inh red: 25.1µM*!; Epigenetic reg: -0.2%

What do the screens show for `C[C@]12CC[C@@H]3c4ccc(O)cc4CC[C@H]3[C@H]1CC[C@H]2O`?
TRb-SRC2 inh: 12.3%[201 µM]; TR SRC2 fluor cs: 1.4%[201 µM]

What do the screens show for `O=C1S/C(=C/c2ccc(N3CCOCC3)o2)C(=O)N1Cc1ccc(F)cc1`?
CBFb-RUNX1 inh: -0.4%; TRb-SRC2 inh: -3.7%; TR SRC2 fluor cs: -0.6%; GoLoco inh red: -6.9%; Epigenetic reg: 14.1µM*

Results for C=CCN1C(=O)c2cccc3c(N4CCCCC4)ccc(c23)C1=O ?
CBFb-RUNX1 inh: 23.9%; TRb-SRC2 inh: 4.2%; TR SRC2 fluor cs: -0.2%; GoLoco inh red: 10.2%; Epigenetic reg: inconclusive

What do the screens show for `CCCCCCCCCCCCC/C=C/[C@@H](O)[C@@H](N)CO`?
CBFb-RUNX1 inh: inconclusive; TRb-SRC2 inh: 2.0%; TR SRC2 fluor cs: inconclusive; GoLoco inh red: 14.7%; Epigenetic reg: 1.2%

What do the screens show for `CCOC(=O)C1CCCN(C(=O)c2ccc(NC(=O)c3nsc4ccccc34)cc2)C1` (centres undefined)?
TRb-SRC2 inh: -9.9%; TR SRC2 fluor cs: 0.9%; Epigenetic reg: -0.3%

Bioassay records as filed in PubChem BioAssay.
